Experimental findings from PubChem BioAssay (Tox21) are described below.

Test [1] addresses Thyrotropin receptor (Homo sapiens) (UniProt P16473). Nature of the test: qHTS assay to identify small molecule agonists of the thyroid stimulating hormone receptor (TSHR) signaling pathway (AID 1224843; calls by dose curve; also: nearly all actives have a fitted effect of over 45% in size). In a few lines: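 Agonist activity read as cAMP rise via d2/cryptate HTRF competition, 1 h room-temperature detection, in HEK293 cells expressing TSHR. Fifteen-point titrations, each run in triplicate, with a 30 min room-temperature incubation beforehand.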
For orientation: In qHTS, concentration-response curves come from the screen itself.

Test [2] is described as follows: qHTS assay to identify small molecule agonists of H2AX (AID 1224845; active = well fitted activation curve with a large enough effect in the signal ratio in the repeat runs, not every such curve was filed as active; the % refers to the signal ratio). In a few lines: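 Phospho-H2AX Ser139 measured by HTRF (ex 320 nm; em 665 and 620 nm) after 24 hr antibody incubation. Compounds, 15 concentrations, 0.76% DMSO, were applied to CHO-K1 cells for 3hr at 37C before lysis.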
Test [3] is described as follows: qHTS assay to identify small molecule agonists of the hypoxia (HIF-1) signaling pathway (AID 1224846; active = well fitted activation curve with a large enough effect in the signal ratio in the repeat runs, not every such curve was filed as active; the % refers to the signal ratio). In a few lines:
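Compounds added to ME-180 cells carrying hypoxia-response-element beta-lactamase reporter (0.5% dialyzed FBS, 5 h preplating), 17 h at 37C; agonist activity detected by CCF4-AM B/G FRET read-out.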

The nature of test [4]: qHTS assay to identify small molecule agonists of H2AX - cell viability counter screen (AID 1224847; calls by dose curve;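 also: wild-type CHO-K1 cells; top concentration of the series differs between compounds; nearly all actives have a fitted effect of over 30% in size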). In a few lines:
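CHO-K1 cells plated overnight at 37C, then exposed 3 h at 37C to compounds at 15 concentrations (0.76% DMSO final). Viability by CellTiter-Glo luminescence after 30 min at room temperature.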

Test [5] in a line: qHTS RealTime-Glo MT Cell Viability Assay in HEK293 cells - 32 hour (AID 1224868). Also: nearly all actives have a fitted effect of over 50% in size. Also: potency is read from the fitted curve at half-maximal effect. Put shortly: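 Viability tracked continuously by luminescence as live cells reduce a prosubstrate for NanoLuc; HEK293 cells preincubated 5 h, compound-treated at 37 C, and read at 0, 8, 16, 24, 32 and 40 h.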
Test [6] is described as follows: A CellTox Green Cytotoxicity Assay to monitor cytotoxicity in HEK293 cells - 0 hour (AID 1224869). Also: nearly all actives have a fitted effect of over 50% in size. In a few lines:
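Fluorescence from a DNA-binding dye excluded by viable cells was measured repeatedly in the same HEK293 wells (600 cells/well) during continuous compound exposure at 37 C. Each assay gives one read point: 0, 8, 16, 24, 32 or 40 h.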

Test [7] is described as follows: qHTS assay to identify small molecule antagonists of the estrogen related receptor (ERR) signaling pathway from Tox21 library (AID 1224848). Also: nearly all actives have a fitted effect of over 50% in size. Also: potency is read from the fitted curve at half-maximal effect. Put shortly:
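Luciferase luminescence (ONE-Glo, 30 min room temperature) was the read-out. Cells of the NTP-supplied ERR line, 2,000 per well, were given 6 h at 37 C before compound addition in DMSO and 18 h exposure at 37 C.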

A short description of test [8]: qHTS assay to identify small molecule agonists of the estrogen related receptor (ERR) signaling pathway from Tox21 library (AID 1224849; calls by dose curve; also: nearly all actives have a fitted effect of over 15% in size). Conditions: ERR reporter cell line, ONE-Glo luciferase, 18 h; at 92.4 µM (top of the series) unless noted. In a few lines: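 Luminescent agonist read-out (One-Glo, 30-minute room-temperature incubation) following 18-hour compound treatment at 37 C of the ERR cell line, which had been plated 6 hours before dosing.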

Test [9] is described as follows: qHTS RealTime-Glo MT Cell Viability Assay in HepG2 cells - 24 hour (AID 1224867). Also: nearly all actives have a fitted effect of over 50% in size. Put shortly:
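Viability was tracked continuously by NanoLuc luminescence from prosubstrate reduced by living HepG2 cells, at successive time points over 40 h of compound exposure. Cells with reagent were preincubated 5 h at 37 °C before compound addition.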

Test [10] can be described thus: qHTS assay to identify small molecule agonists of the hypoxia (HIF-1) signaling pathway - cell viability counter screen (AID 1224844; calls by dose curve; also: nearly all actives have a fitted effect of over 50% in size; also: potency is read from the fitted curve at half-maximal effect). In a few lines:
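Cytotoxicity measured by CellTiter-Glo ATP luminescence in the wells also read for beta-lactamase signal. Cells were HRE-bla ME-180 (2,000/well, 0.5% dialyzed FBS), exposed to compounds for 17 h at 37C.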

Values without a mark were called inactive. Results filed as inconclusive are left out. Calls of active or inactive are those of the source. Unless noted, calls follow the shape of the dose curve; as a rule, active = well fitted curve in the direction sought with a large enough effect in the repeat runs; inconclusive = weak or mixed curves; inactive = no such curve, though single readings can be large; an effect the other way counts as inactive or inconclusive.
% is scaled to controls: 0 for no effect and ±100 for the full control effect.

Thyrotropin receptor (Homo sapiens), sequence (P16473 whole entry, looked up): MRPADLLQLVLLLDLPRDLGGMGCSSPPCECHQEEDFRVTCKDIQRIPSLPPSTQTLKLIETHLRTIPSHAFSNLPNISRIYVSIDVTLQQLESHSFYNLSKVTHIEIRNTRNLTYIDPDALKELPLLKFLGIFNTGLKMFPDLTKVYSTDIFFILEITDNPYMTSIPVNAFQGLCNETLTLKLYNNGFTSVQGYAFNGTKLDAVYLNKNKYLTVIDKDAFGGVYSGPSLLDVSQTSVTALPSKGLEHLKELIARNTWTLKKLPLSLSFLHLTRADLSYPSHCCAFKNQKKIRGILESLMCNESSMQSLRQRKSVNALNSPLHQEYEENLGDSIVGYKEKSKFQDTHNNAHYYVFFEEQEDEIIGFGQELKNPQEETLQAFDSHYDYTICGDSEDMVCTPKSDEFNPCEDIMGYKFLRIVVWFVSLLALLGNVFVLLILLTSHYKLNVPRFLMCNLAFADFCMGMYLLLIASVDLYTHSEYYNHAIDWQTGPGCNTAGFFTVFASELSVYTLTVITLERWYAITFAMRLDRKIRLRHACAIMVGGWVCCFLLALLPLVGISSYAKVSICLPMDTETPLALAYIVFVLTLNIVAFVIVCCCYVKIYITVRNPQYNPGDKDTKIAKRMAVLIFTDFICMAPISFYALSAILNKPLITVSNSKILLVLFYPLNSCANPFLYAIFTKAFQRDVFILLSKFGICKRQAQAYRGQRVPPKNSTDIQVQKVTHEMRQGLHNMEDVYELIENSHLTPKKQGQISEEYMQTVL

For the compound `C=CC(C)CCC=C(C)C` (centres undefined), the Potency result in test [1], in [2], in test [4], in test [5] and in [6] was “inactive” throughout. In addition, the call in test [3] was inactive.

In the case of `C/C(=C(\CCO)SS/C(CCO)=C(\C)N(C=O)Cc1cnc(C)nc1N)N(C=O)Cc1cnc(C)nc1N`, the Potency result in [1], in [2], in test [7], in test [5] and in test [6] was “inactive” each time. For the same compound, the call in [3] and in [9] was inactive. Further, the activity change, positive = activation in test [8] was 3.66% [at 42.5 µM].

For the compound `CC1(C)[C@@H]2CC[C@]3(C2)[C@@H]1C(=O)CCC3(C)C`, the Potency result in [1], in test [10], in test [4], in [5] and in test [6] was “inactive” throughout. Also, the compound was called inactive in test [9].

For the compound `Nc1cccc2c(=O)[nH][nH]c(=O)c12`, the Potency entry in test [1], in test [10] and in test [6] was “inactive” in each case. Also, the compound was called inactive in test [3] and in test [9]. The Potency in [7] is 48.8 µM (active). In addition, the activity change, positive = activation in test [8] is -53.6%.

As to `O=C1CCCN1CCO`, the Potency result in test [1], in test [4], in [5] and in test [6] was “inactive” in each case. The Potency in test [10] is 21.9 µM (active).

In the case of `CC(CC(C#N)(c1ccccc1)C(C)C)N(C)C` (centres undefined), the Potency entry in [1], in [2], in test [4], in test [7], in [5] and in test [6] was “inactive” each time. Besides, the outcome in test [3] and in test [9] was inactive. In test [8], the activity change, positive = activation was 2.64% [at 42.5 µM].

On to `CC(C)Cc1nccs1`, for which the Potency result in test [1], in [2], in test [4] and in test [6] was “inactive” in each case. For the same compound, the call in [3] was inactive.

As for `O=C(Cl)c1cc(Cl)cc(Cl)c1`, the Potency result in test [1], in test [10] and in test [5] was “inactive” in each case. Besides, the outcome in test [9] was inactive.

For `CC(C)(C)N`, the Potency entry in test [1], in test [2], in [4], in test [5] and in [6] was “inactive” throughout. Moreover, the compound was called inactive in [3] and in test [9].

As for `CCC(=O)O[C@]1(C(=O)COC)[C@@H](C)C[C@H]2[C@@H]3CCC4=CC(=O)C=C[C@]4(C)C3(F)[C@@H](O)C[C@@]21C` (some centres undefined), the Potency result in test [1], in [2], in test [4], in test [7], in test [5] and in test [6] was “inactive” each time. For the same compound, in test [8], the activity change, positive = activation was -12.4% [at 42.5 µM]. In addition, the call in [9] was inactive.

For `CC/C=C\CCO`, the Potency result in [10], in test [2], in test [4], in test [7], in test [5] and in test [6] was “inactive” in each case. Also, the result in [3] and in [9] was inactive. Further, the activity change, positive = activation in test [8] is 0.448%.

In the case of `C=CC(=O)NC(C)(C)C`, the Potency entry in test [1], in test [4] and in [6] was “inactive” throughout. Besides, the outcome in test [3] and in [9] was inactive.

On to `CCc1cnc(C(=O)O)c(C(=O)O)c1`, for which the Potency entry in test [10], in test [2], in test [4], in test [5] and in test [6] was “inactive” each time. Further, the call in test [3] and in [9] was inactive.

In the case of `Cc1cc(SC2=C(O)C[C@@](CCc3ccc(N)cc3)(C(C)C)OC2=O)c(C(C)(C)C)cc1CO`, the Potency result in test [1], in test [4], in test [7], in test [5] and in [6] was “inactive” throughout. For the same compound, the call in test [3] was inactive. Also, the activity change, positive = activation in test [8] was -7.37%.

As to `NCCOCCOCCN`, the Potency result in test [1], in test [7], in test [5] and in test [6] was “inactive” in each case. The activity change, positive = activation in [8] was -4.55%. The compound was classed as inactive in [9].

Consider `CCC(C)C1N=C(C)C(C)S1` (centres undefined), for which the Potency entry in [1], in test [2], in test [4], in test [7] and in [5] was “inactive” throughout. For the same compound, in [8], the activity change, positive = activation was -2.96%. Moreover, in test [9], the compound was classed as inactive.

For the compound `CC(C)CC(C)(C)C`, the Potency entry in [1] and in test [4] was “inactive” throughout. The result in test [3] and in [9] was inactive. Moreover, the activity change, positive = activation in test [8] was -31.7%.

As for `O=S(=O)(O)c1cc(Cl)c(Cl)cc1Cl`, the Potency result in test [1], in test [2], in test [4], in test [5] and in [6] was “inactive” throughout. Moreover, the call in test [9] was inactive.

For `O=c1c2ccccc2oc2ccccc12`, the Potency entry in test [10], in test [2], in test [4], in [5] and in [6] was “inactive” throughout. In addition, the outcome in test [3] and in [9] was inactive.

For the compound `O=C(O)c1ccc2cc(O)ccc2c1`, the Potency entry in [10], in test [2], in test [4], in test [5] and in [6] was “inactive” each time. In addition, in [3], the outcome was inactive.

Take `CCCCCCCCS`: the Potency entry in [10], in test [2] and in [4] was “inactive” throughout. The result in test [3] was inactive.

For `CCC(C(=O)O)c1ccc(N2Cc3ccccc3C2=O)cc1` (centres undefined), the Potency result in [10], in test [2], in test [4], in test [5] and in test [6] was “inactive” each time. In addition, the compound was classed as inactive in test [3] and in [9].

As to `CCCCOC(=O)C(C)Oc1ccc(Oc2ccc(C(F)(F)F)cn2)cc1` (centres undefined), the Potency entry in test [10], in test [2], in test [4] and in test [5] was “inactive” throughout. For the same compound, the result in [3] and in [9] was inactive.

As for `CCOC(C)OCC`, the Potency result in test [10], in [2], in [4] and in [5] was “inactive” each time. In addition, the outcome in [3] and in test [9] was inactive.

`CC(C)(Cc1c[nH]c2ccccc12)NCC(O)COc1ccccc1C#N` (centres undefined): the Potency result in test [10], in [2], in [4], in test [7] and in [6] was “inactive” throughout. Further, the compound was called inactive in test [3] and in test [9]. In addition, in test [8], the activity change, positive = activation was -15.2% [at 42.5 µM]. Further, in test [5], the Potency was 16.9 µM (active).

For the compound `CC(COc1ccccc1)NC(C)C(O)c1ccc(O)cc1` (centres undefined), the Potency result in test [1], in test [2], in test [4], in test [7] and in test [5] was “inactive” throughout. Besides, the activity change, positive = activation in test [8] is 0.415% [at 42.5 µM]. Further, the outcome in [9] was inactive.
